# ATXN viability – viability counter-screen for ATXN expression inhibitors; S2 cells (HEK-293 line with an ATXN2-luciferase reporter) viability, CellTiter-Fluor protease fluorescence, 24 h; Potency, µM (top dose mostly 56.7 µM), most hits filed as cytotoxic; 0.49% of 400,000 active; note: nearly all actives have a fitted effect of over 40% in size
# TGFb SMAD3 inh – inhibitors of TGF-b signaling; HepG2 CAGA-GFP TGF-b/SMAD3 reporter, GFP fluorescence, 18 h; TGF-beta stimulated, 500 pg/mL final; Potency, µM (doses to about 46.1 µM), hits mostly inhibitors; 1.2% of 410,000 active; note: nearly all actives have a fitted effect of over 65% in size
#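 Inhibition was scored as loss of TGF-beta-induced (500 pg/mL final, 18 hours, 37 degrees C) GFP in HEPG2 cells carrying a CAGA-GFP reporter, in DMEM with 1% FBS. Well GFP was summed per cell; Activity was normalised to unstimulated and stimulated DMSO wells, then concentration-response fitting.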
# Nrf2 inh – inhibitors of Nrf2 signaling; A549 ARE-Fluc reporter, luciferase luminescence, 18-24 h; Potency, µM (highest dose often 46 µM), hits mostly inhibitors; AID 504444; 2.1% of 360,000 active; note: nearly all actives have a fitted effect of over 60% in size
#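 A549 ARE_Fluc cells, 5000/well, 5% FBS OPTI-MEM; compounds in dose-response, 18-24 h at 37 °C/5% CO2; CellTiter-Fluor viability read (Ex 405/Em 525), then BugLite luciferase luminescence = Nrf2 activity.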
# HepG2 tox – HepG2 cytotoxicity, counter-screen for TGF-b inhibitors; HepG2 CAGA-GFP viability, ATP luminescence, 18 h; Potency, µM (titrated, usually from 46.1 µM), actives largely listed as cytotoxic; 0.76% of 410,000 active; AID 588856
#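 CellTiter-Glo luminescence gave cytotoxicity after 18 hours at 37 degrees C. The cells were HepG2 CAGA-GFP in 1% FBS DMEM, stimulated with 500 pg/mL TGF-beta after compound addition. %Activity was normalised to no-cell wells (complete cell-killing) and DMSO (no toxicity), and curves were fitted and classified.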
# A549 tox – counter-screen for Nrf2 inhibitors: cytotoxicity in A549 cells; A549 ARE-Fluc cells, CellTiter-Fluor viability, 18-24 h; Potency, µM (doses to about 46 µM), hits mostly inhibitors; 0.16% of 390,000 active
#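 A549 ARE-Fluc cells in 5% FBS OPTI-MEM, 5000 cells/well, rested 2 h then exposed to compounds in concentration-response for 18-24 h at 37 °C. Viability by CellTiter-Fluor fluorescence (Ex 405/Em 525) after 30 min; luciferase luminescence (BugLite, 15 min, RT) read afterwards.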
# ATXN2 expr inh – reduces ATXN2 reporter expression in HEK-293 cells; HEK-293 ATXN2-luciferase reporter, luminescence, 24 h; AID 1745845; 0.72% of 360,000 active; Potency, µM (series often up to 57 µM), most hits filed as inhibitors; note: nearly all actives have a fitted effect of over 55% in size
#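 ATXN2-luciferase reporter cells (luciferase flanked by upstream and downstream ATXN2 gene portions) were treated 24 h at 37 °C with compounds at up to 57 uM. SteadyGlo luminescence gave expression; GF-AFC fluorescence gave viability.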
# Numbers stand for hits; n = inactive; u = inconclusive; x = no result given; ! = not active in a repeat; [ ] = another dose, or the depositor's remark. In the library only some 3.8% were active in any assay of this set; here they are far more common. Calls come from the whole dose curve; as a rule, active = well fitted curve in the direction sought with a large enough effect; inconclusive = small, poorly fitted or top-dose-only effect, or another doubt; inactive = no such curve, though single readings can be large; an effect the other way counts as inactive or inconclusive.
SMILES,ATXN viability,TGFb SMAD3 inh,Nrf2 inh,HepG2 tox,A549 tox,ATXN2 expr inh
CCn1cc(-c2cc(C(=O)O)c3ccccc3n2)c(C)n1,n,n,u,n,n,n
O=C(CCCN1C(=O)/C(=C/c2ccccc2Cl)SC1=S)N1CCCC1,u,u,n,n,n,x
S=C(NCc1ccccn1)NN=Cc1ccccn1,u,n,15µM,n,u,u
NC(=O)C1CCN(C2=C(NS(=O)(=O)c3ccc(Cl)cc3)C(=O)c3ccccc3C2=O)CC1,u,11µM,n,n,n,x
C=CCC[C@H](Cc1ccc(F)cc1)C(=O)OC[C@@H](Cc1c[nH]c2ccccc12)NC(=O)[C@H](CC=C)CC(=O)NCCO,u,u,n,n,n,u
Cc1cc(Nc2cnc3ccccc3n2)n(-c2ccccc2)n1,n,u,u,n,n[1.84 µM],n
CCOC(=O)N1CCC(N2CCCC(CO)(Cc3cccc(Cl)c3)C2)CC1 (centres undefined),n,n,n,n,n,n
O=C(NCCCN1CCOCC1)NC1CCCCC1,n,n,x,n,n,n
CSc1ccccc1NC(=O)Nc1ccc(Cl)cc1,n,u,7.3µM,n,n[1.84 µM],u
O=C(/C=C/c1ccccc1)Nc1ncn[nH]1,u,10µM,u,n,u,u
COc1ccc(C(CC(=O)c2ccc(C)cc2)C(C#N)C#N)cc1OC (centres undefined),29.9µM,u,u,n,u,u
CCN(CC(=O)NCCc1ccc(F)cc1)Cc1nc2ccccc2c(=O)[nH]1,n,n,n,n,n,x
COc1ccc(NC(=O)c2cccc(Oc3ccc([N+](=O)[O-])cc3Cl)c2)cc1,n,u,u,n,u,n
Cc1sc(-n2cccc2)c(C(C)NC(=O)Nc2cccc(C(F)(F)F)c2)c1C (centres undefined),x,x,u,n,n,x
Cc1ccc(NC(=O)C(C)Sc2nnc3n2CCCCC3)cc1S(=O)(=O)N1CCOCC1 (centres undefined),n,n,x,n,x,x
Cn1c(NCc2ccco2)nc2c1c(=O)n(Cc1ccc(Br)cc1)c(=O)n2C,n,n,u,n,n,n
Cc1cc(NC(=O)C2CCCN2C(=O)Nc2cccc(Cl)c2)ccc1-n1cnnn1 (centres undefined),n,n,16µM,n,n,n[11.3 µM]
CCCCCCCCN1C(=O)[C@H](CC(=O)N2CCN(C(=O)C3CC3)CC2)C[C@@]2(C(=O)OCC)CCCC=C12,14.1µM,x,x,x,x,u
NC(=S)n1[nH]c(-c2ccc([N+](=O)[O-])cc2)c(N=Nc2cccc(Cl)c2)c1=O,u,u,18µM,n,u,u
Cc1cc(C)cc(NC(=O)C(C)N2Cc3ccccc3C2=O)c1 (centres undefined),x,n,n,n,n,x
CCOc1cc(Cl)c(S(=O)(=O)n2ccnc2)cc1Cl,n,n,n,n,n,n
CC(=O)/C=C\c1ccccc1OC(=O)c1cc2ccccc2oc1=O,n,n,n,n,n,n
Clc1nnc(N2CCCCC2)c2ccccc12,n,n,16µM,n,n,n
Cn1c(CN2CCCCC2)nc2cc(NC(=O)c3ccc(Cl)cc3)ccc21,n,u,5.8µM,n,n,n
CCCSc1ncc(Cl)c(C(=O)NCc2ccc(OC)cc2)n1,x,x,u,n,n,x
SMILES,ATXN viability,TGFb SMAD3 inh,Nrf2 inh,HepG2 tox,A549 tox,ATXN2 expr inh
O=c1[nH]c(CCl)nc2cc(-c3ccc(F)cc3)sc12,n,u,n,11.2µM,n,u
COc1cc(OC)c(OC)cc1CN1CCCC(c2nc(C)ncc2-c2ccc(F)cc2)C1 (centres undefined),n,x,x,x,x,x
CCOc1ccc(NC(=O)CCCc2cc(-c3ccc(OCC)cc3)on2)cc1,u,n,n,n,n,u
Cc1nn(-c2ccc(N3CCCC3)nn2)c(C)c1CCC(=O)N1CCN(c2ccccc2)CC1,x,u,n,n,n,x
CCOC(=O)C(Cc1ccccc1)C(=O)Nc1cccc2ccccc12 (centres undefined),n,n,n,n,n,n
Cc1cccc(N2CCN(CC(=O)Nc3nccs3)CC2)c1C,n,n,16.4µM,n,n,n
Cc1cccc(-c2nc(CN3CCCC(C(=O)NC4CCCCCC4)C3)c(C)o2)c1 (centres undefined),u,11µM,u,n,u,n
O=c1oc2ccc(F)cc2cc1-c1nc(-c2cccs2)no1,x,n,n,n,n,x
Cc1ccc(NC(=O)CSc2nc3ccc(NC(=O)c4cccs4)cc3s2)c(C)c1,n,n,n,n,n,n
CCc1c(C)[nH]n(-c2nc(-c3ccccc3)cs2)c1=O,n,u,u,n,n,n
Cc1cccc(N2CCN(S(=O)(=O)c3ccc4c(c3)NC(=O)C(C)S4)CC2)c1C (centres undefined),n,16µM,n,n,n,n
Cn1c(C(c2cc3ccccc3n2C)c2cc3ccccc3n2C)cc2ccccc21,x,u,x,n,x,x
Cc1c(Cl)cccc1NS(=O)(=O)c1ccc(NS(=O)(=O)c2ccc3c(c2)OCCO3)cc1,n,16µM,n,n,n,u
C[C@@H]1CCC(=O)N(CC[C@H](Sc2ccccc2)c2ccccc2)CC1,u,17.8µM!,u,n,n,n
Cc1ccc(C(=O)COC(=O)c2cccc([N+](=O)[O-])c2)s1,n,n,n,n,n,x
CCCCN1CC(c2nc3ccccc3n2CCCCOc2cccc(C)c2C)CC1=O (centres undefined),u,u,n,11µM,n,u
O=C(CCl)Nc1cc(S(=O)(=O)N2CCCCCC2)ccc1Cl,18µM,n,u,n,n,u
COC(=O)C1=C[C@@H](C(=O)OC)[C@@H]2C3=C(C(=O)[C@@]2(CC(C)C)NC(=O)c2ccccc2)[C@H](C)n2c(=O)n(-c4ccccc4)c(=O)n2[C@@H]3C1,x,u,n,n,n,x
Cc1[nH]n(-c2ccccc2)c(=O)c1/C=N/NC(=O)c1cccc(F)c1,u,u,7.3µM,16µM,n,x
CC1(C)CC[C@]2(C(=O)O)CC[C@]3(C)C(=CC[C@@H]4[C@@]5(C)CC[C@H](O[C@@H]6O[C@H](C(=O)O)[C@@H](O)[C@H](O[C@@H]7OC[C@H](O)[C@H](O)[C@H]7O)[C@H]6O)C(C)(C)[C@@H]5CC[C@]43C)[C@@H]2C1,11µM,3.2µM,21µM,3.5µM,u,11µM
CCn1cc(S(=O)(=O)c2ccc(OC)cc2)c(=O)c2cc(F)c(N3CCCCCC3)cc21,x,n,n,n,n,x
COc1cc(/C=C/c2ccc3cccc(OC)c3n2)c(OC(C)=O)c([N+](=O)[O-])c1,x,u,26µM,n,9.2µM,u
CCOC(=O)N1CCN(C(=O)c2ccc(NS(=O)(=O)c3ccc(F)cc3)cc2)CC1,n,n,16.4µM,n,n,x
CCCC(NC(=S)NCC1CCCO1)C12CC3CC(CC(C3)C1)C2 (centres undefined),n,n,15µM,n,n,x
CCN1CCC(N(Cc2ccc3c(c2)OCO3)C(=O)Nc2ccccc2OC)CC1,n,n,u,n,n,n
